# Measurements from PubChem BioAssay AID2797 (The Scripps Research Institute Molecular Screening Center, 2010).
# About 820 (0.26%) of roughly 320,000 compounds were called active. The list comes from a sample in which actives are over-represented; it also holds similar structures and randomly drawn compounds. Unmarked numbers belong to inactive results.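 The calls were made as follows: active = activation above the mean activation of all tested compounds plus 3 SD, per screening run (cut at about 20% in these data); inactive = the rest.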
# Molecular target: Vasopressin V1a receptor (Homo sapiens) (UniProt P37288)
# Test: V1R activation via calcium rise – fluorescence, CHO-V1R cells, counter-screen for OXTR agonist project, primary screen (AID 2797);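 also: signal is peak over basal fluorescence ratio across a 100 second FLIPR read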
# Conditions: Fluo-8 calcium fluorescence, agonist mode, at 3 µM, hits give high values, 0% DMSO, 100% 3 nM vasopressin
# Vasopressin V1a receptor (Homo sapiens), sequence (P37288 whole entry, looked up): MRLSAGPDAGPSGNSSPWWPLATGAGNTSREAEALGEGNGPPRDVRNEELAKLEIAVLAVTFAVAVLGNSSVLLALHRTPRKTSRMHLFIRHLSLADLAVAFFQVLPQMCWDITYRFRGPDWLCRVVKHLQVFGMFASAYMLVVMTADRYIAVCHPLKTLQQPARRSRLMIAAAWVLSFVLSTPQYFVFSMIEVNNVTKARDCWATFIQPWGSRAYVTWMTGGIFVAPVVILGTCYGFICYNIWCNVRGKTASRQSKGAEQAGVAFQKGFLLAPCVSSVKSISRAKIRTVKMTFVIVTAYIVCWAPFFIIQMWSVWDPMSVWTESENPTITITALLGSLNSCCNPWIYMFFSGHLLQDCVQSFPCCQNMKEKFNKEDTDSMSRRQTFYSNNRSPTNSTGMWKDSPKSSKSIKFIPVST
row,SMILES,activation
1,CC1CN(C(=O)c2ccccc2NS(=O)(=O)c2cccc([N+](=O)[O-])c2)CC(C)O1 (configuration not stated),1.41%
2,CCCN(CC1COc2ccccc2O1)C(=S)Nc1ccc(C)cc1 (configuration not stated),-0.74%
3,O=C(O)c1ccc2c3c(cccc13)C(=O)N(OS(=O)(=O)c1ccccc1)C2=O,0.24%
4,CCOC(=O)C1=C(NC(=S)NC(=O)c2ccccc2)c2ccccc2CC1(C)C,29.8% (active)
5,COc1ccc(C23NCCN2C(=O)c2ccccc23)cc1 (configuration not stated),-0.14%
6,CC1CCCC(NC(=O)c2cc(S(=O)(=O)N3CCCCC3)ccc2Cl)C1C (configuration not stated),-0.2%
7,Cn1c2ccccc2c(=O)c2c(=O)n(Cc3ccco3)c(COc3ccccc3)nc21,2.23%
8,CC(C)c1nc(SCC(=O)Nc2cccc(C(=O)O)c2)c2c3c(sc2n1)CCCC3,6.28%
9,O=C1Nc2ccccc2/C1=C/c1ccnc2ccccc12,3.16%
10,NS(=O)(=O)c1ccc(NC(=O)COC(=O)C2(c3ccc(F)cc3)CCCC2)cc1,10.2%
11,CCOC(=O)Cc1c(C)nc2c(C#N)c(C)nn2c1C,-0.1%
12,CCC(C)NC(=O)N[C@@H](CCSC)C(=O)O (some centres not stated),0.54%
13,CCc1ccc(NC(=O)Cn2nnc(C(=O)NCc3ccc(OC)cc3)c2N)cc1,0.71%
14,Cc1cc(C)nc(SC(C)C(=O)N/N=C/c2cccs2)n1 (configuration not stated),0.12%
15,O=C(CC1SC(=Nc2ccccc2F)N(CCN2CCOCC2)C1=O)Nc1ccc(F)cc1F (configuration not stated),-0.11%
16,Nc1c(C(=O)c2cccs2)sc2nsc(SCCN3CCCCC3)c12,34.8% (active)
17,CN(C(=O)CN(CCO)CC(=O)N(C)C(C)(C)Cc1ccccc1)C(C)(C)Cc1ccccc1,53.5% (active)
18,O=C(CCCN1CCc2[nH]c3ccc(F)cc3c2C1)c1ccc(F)cc1,23% (active)
19,COc1ccc2c(c1)C(=O)Nc1cc(Cl)ccc1N2,3.78%
20,Cc1cc(NC(=O)CCN2CCN(Cc3ccccc3)CC2)ccc1Br,26.5% (active)
21,Cc1ccccc1N/C(SCc1ccc(Cl)cc1)=C(/C#N)C(N)=O,-0.5%
22,CCC(C)C(=O)Nc1cc([N+](=O)[O-])ccc1Cl (configuration not stated),-0.34%
23,COc1ccc(OC)c(NC(=O)COC(=O)Cc2ccsc2)c1,-0.12%

row,SMILES,activation
1,O=C(c1ccc(Cl)cc1)c1ccc(OCC(O)CN2CCCCC2)cc1 (configuration not stated),4.01%
2,C[C@H](NC(=O)c1nc[nH]c1C(=O)NCC(=O)OC(C)(C)C)c1ccccc1,-0.3%
3,COc1ccc(C(=O)Nc2cc(C)ccc2NC(=O)COc2ccccc2)cc1,0.75%
4,C=CCOCCN(C)C1=NS(=O)(=O)c2ccccc21,-0.21%
5,O=C(CCCN=C1NS(=O)(=O)c2ccccc21)OCC(=O)c1ccc(F)c(F)c1,22.6% (active)
6,O=C1CCCN2N=C(SCC(=O)Nc3ccc(Br)cc3)SC2=N1,8.83%
7,COc1ccc(C(=O)NC(=S)NNC(=O)c2c(-c3ccccc3)noc2C)cc1,70.5% (active)
8,COc1cc(NC(=O)COC(=O)c2cc(S(=O)(=O)N3CCOCC3)ccc2F)cc(OC)c1,1.44%
9,CC1(C)OC(=O)C(=CSc2ccc(C(C)(C)C)cc2)C(=O)O1,1%
10,N#CC1(NC(=O)COC(=O)CCN=C2NS(=O)(=O)c3ccccc32)CCCCC1,0.74%
11,O=C(c1ccc(Br)o1)N(c1ccccn1)C1CCCCC1,-0.71%
12,CC(C)(C)S(=O)(=O)c1ccccc1-c1noc(-c2ccccc2)c1C(N)=O,0.13%
13,CCOC(=O)c1c(S(=O)(=O)Nc2ccc(CN3CCC(C)CC3)cc2)c(C)n(C)c1C,0.65%
14,C=CCOc1cccc(C2C(C(=O)c3ccc(C)o3)=C(O)C(=O)N2c2nnc(C)s2)c1 (configuration not stated),78.1% (active)
15,CC(C)=CCCC(C)CN1CCC(n2nccc2NC(=O)c2ccccc2)CC1 (configuration not stated),0.01%
16,Fc1ccc(NC(=S)N2CCc3[nH]c4ccccc4c3C2)cc1,4.06%
17,COc1ccc(CCNC(=O)CSc2nc(-c3ccc(OC)c(OC)c3)ccc2C#N)cc1,-0.68%
18,CC1CCN(CCC(=O)Nc2ccccc2)CC1,0.38%
19,CC/C(=N\NC(=O)c1ccccc1Cl)c1ccc(Br)s1,0.56%
20,O=C(N/N=C/c1cc([N+](=O)[O-])ccc1O)/C(=C\c1cccs1)NC(=O)c1ccccc1,0.52%
21,COCC1CCN(C(=O)CCc2nnc(C3(c4ccc(Cl)cc4)CCC3)o2)C1 (configuration not stated),-0.39%
22,CN(C(=O)COC(=O)c1ccc(Br)o1)c1c(N)n(Cc2ccccc2)c(=O)[nH]c1=O,-0.45%
23,CN(c1ccccc1)c1ccc(/C=c2\s/c(=C(/C#N)C(=O)C(C)(C)C)n(Cc3ccco3)c2=O)cc1,28% (active)

row,SMILES,activation
1,Cc1onc(-c2ccccc2)c1C(=O)Nc1ccccc1C#N,-1.51%
2,COc1ccc(NC(=O)CN(Cc2ccccc2)S(C)(=O)=O)cc1OC,0.58%
3,CCOc1ccc(Cn2nnc(C(=O)Nc3ccc(OC)cc3OC)c2N)cc1,12.4%
4,OCCN(Cc1ccccc1)Cc1ccc(Cl)cc1,0.58%
5,COc1cc(OC)c(-n2c(C)cc(C=O)c2C)cc1Cl,-0.41%
6,CCN1/C(=C\c2ccc3ccccc3[n+]2CC)Sc2cc(C)ccc21,20.7% (active)
7,CCN(CC)C(CNC(=O)CSc1nnnn1-c1cccc(F)c1)c1ccco1 (configuration not stated),-0.26%
8,CCCCc1nc2cc(C(=O)NCCc3cnn(C)c3)ccc2o1,1.32%
9,CN(C)/C=C1/Nc2ccccc2C1=O,1.1%
10,CCOC(=O)C1(C)NC(c2ccco2)C2C(=O)N(c3ccccc3)C(=O)C21 (configuration not stated),3.3%
11,COc1ccc(C2C=C(c3ccc(Br)cc3)Nc3nc(NS(C)(=O)=O)nn32)cc1 (configuration not stated),23.5% (active)
12,CCOc1ccc(C2=CC(c3ccccc3)n3ncnc3N2)cc1 (configuration not stated),0.49%
13,COc1cc(OC)cc(C(=O)N[C@H](C(=O)OCC(=O)NC(C)c2ccccc2)C(C)C)c1 (some centres not stated),68.5% (active)
14,O=C(OCCN=C1NS(=O)(=O)c2ccccc21)c1cccc([N+](=O)[O-])c1,3.94%
15,COc1ccc(C(=O)NC(=S)NNC(=O)CCc2ccccc2)cc1,37.5% (active)
16,CCSc1nc(C)c(CCOc2cccc(C)c2)c(=O)[nH]1,-0.28%
17,O=C(/C=C/c1ccc2c(c1)OCCO2)c1ccc(O)cc1,1.07%
18,Cc1ccc(C(=O)Nc2sc(Cc3ccc4c(c3)OCO4)c(C)c2C(N)=O)cc1,-0.01%
19,COc1ccc(C(=O)C2CCCN(Cc3cccn3-c3ccccn3)C2)c(C)c1 (configuration not stated),8%
20,CCC(C)(C)C1CCC(=NNC(=O)c2ccc(Br)o2)CC1 (configuration not stated),0.08%
21,O=C(O)C1CCCN1C1=NS(=O)(=O)c2ccccc21 (configuration not stated),-0.02%
22,O=C(Nc1ccc(Cl)cc1)Nc1ccc(Oc2cccnc2)nc1,15.2%
23,CCC(C(=O)Nc1ccc2c(c1)OCCO2)c1ccccc1 (configuration not stated),1.12%

row,SMILES,activation
1,CCN(CC)c1ccc2oc(=O)c(C)nc2c1,24.3% (active)
2,Cn1c2ccccc2c(=O)c2c(O)cccc21,0.32%
3,COC(=O)c1sc(-c2ccc(C(C)(C)C)cc2)cc1NC(=O)/C=C/C(=O)O,28.5% (active)
4,CC(C)c1cc(NCc2ccccn2)n2c(nc3ccccc32)c1C#N,-0.18%
5,CCC(C(=O)Nc1ccc(C(C)C)cc1)c1ccccc1 (configuration not stated),40.7% (active)
6,COCCCNC(=S)NC(=O)c1ccccc1,1.26%
7,O=C(/C=C/c1ccc(OCc2c(F)cccc2Cl)cc1)N1CCOCC1,2.69%
8,CC(Oc1ccc2ccccc2c1)C(=O)NNC(=S)NC(=O)c1ccco1 (configuration not stated),23% (active)
9,Cc1noc(C)c1NC(=O)Nc1cccc2c1O[C@H](CN(C)C(=O)Nc1ccccc1)[C@@H](C)CN([C@H](C)CO)C2=O,0.98%
10,S=c1nccc(-c2cc(Cl)sc2Cl)[nH]1,0.23%
11,Cc1cccc(NC(=S)NCCc2ccc(Cl)cc2)c1C,0.32%
12,N#CCN(C(=O)COC(=O)C1CC2CCCC(C1)C2=O)c1ccccc1 (configuration not stated),-0.11%
13,COc1ccc(C2C(C#N)=C(N)N(c3ncn[nH]3)C3=C2C(=O)CCC3)cc1 (configuration not stated),1.11%
14,Cc1onc(-c2ccccc2)c1C(=O)N=C(N)c1ccc(Cl)cc1,0.22%
15,O=C(NCCc1nnc2ccc(SCC(=O)N3CCOCC3)nn12)c1ccccc1,-0.68%
16,O=C(CN1C(=O)CCC1=O)Nc1ccc(S(=O)(=O)N2CCOCC2)cc1,0.29%
17,COc1cc(OC)c(N2CC(C(=O)Nc3cc(Cl)ccc3N3CCOCC3)CC2=O)cc1Cl (configuration not stated),2.59%
18,Cc1ccc(CNC(=O)c2ccc3c(c2)S(=O)(=O)c2ccccc2C3=O)cc1,-0.95%
19,COc1ccc(S(=O)(=O)N2CCOCC2)c(C)c1C,0.14%
20,Cc1ccc(NC(=S)NC(=O)c2ccc(-c3ccccc3)cc2)cc1,0.62%
21,Cc1c(Br)cc(C(=O)N2CCCCCC2)c(C)c1C,-1.61%
22,O=C(O)/C=C/c1ccc(OCCCF)cc1,0.21%
23,CCCc1ccc(C(=O)[C@@H]2[C@@H](C(C)=O)N3c4ccc(F)cc4C=C[C@@H]3[C@@]23C(=O)Nc2ccccc23)cc1,-0.96%
